From PubChem BioAssay AID1159580 (chemical genetic matrix, 2015)
About 2,000 (36%) of roughly 5,500 compounds were called active. Inconclusive results (about 18%) are left out. No stated cut-off is given here; in the data, active means normalized growth mostly below about 0.91 (no sharp cut-off); inconclusive means no clear call, values can overlap the other calls; inactive means mostly above about 0.92. The list shows a part of the results.

Assay: chemical genetic growth profiling, strain panel (AID 1159580);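 further: tested at 20 µM; growth read once vehicle control cultures reached saturation at 30 °C; 1 = growth at the plate median or of vehicle wells; lower values mean less growth of the strain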
Conditions: S. cerevisiae deletion strains, growth OD
[1] = locus YDL101C, strain DUN1, hits give low values
[2] = locus YHR030C, strain SLT2, hits give low values

Measured: normalized growth

N#Cc1ccc(S(=O)(=O)Nc2ccccc2Oc2ccc(Cl)cc2Cl)cc1
active: locus YLR113W, strain HOG1, hits give low values 0.836
inactive: locus YAR019C, strain CDC15, hits give low values 0.98 | locus YBL105C, strain PKC1, hits give low values 0.98 | locus YBR135W, strain CKS1, hits give low values 0.976 | locus YBR136W, strain MEC1, hits give low values 0.985 | locus YBR160W, strain CDC28, hits give low values 0.983 | locus YDL017W, strain CDC7, hits give low values 0.979 | locus YDL028C, strain MPS1, hits give low values 0.979 | [1] 0.986 | locus YDL108W, strain KIN28, hits give low values 0.973 | locus YDL132W, strain cdc53, hits give low values 0.979 | locus YDL214C, strain PRR2, hits give low values 0.968 | locus YDR052C, strain DBF4, hits give low values 0.979 | locus YDR054C, strain cdc34, hits give low values 0.974 | locus YDR226W, strain ADK1, hits give low values 0.969 | locus YDR477W, strain SNF1, hits give low values 0.935 | locus YER123W, strain YCK3, hits give low values 0.948 | locus YER133W, strain GLC7, hits give low values 0.928 | locus YFL009W, strain cdc4, hits give low values 0.987 | locus YFL029C, strain CAK1, hits give low values 0.979 | locus YFR003C, strain YPI1, hits give low values 0.974 | locus YFR019W, strain FAB1, hits give low values 0.955 | locus YFR028C, strain CDC14, hits give low values 0.98 | locus YGR040W, strain KSS1, hits give low values 0.945 | locus YGR052W, strain FMP48, hits give low values 0.985 | locus YGR092W, strain DBF2, hits give low values 0.879 | [2] 0.88 | locus YHR079C, strain IRE1, hits give low values 0.931 | locus YHR082C, strain KSP1, hits give low values 1.07 | locus YHR205W, strain SCH9, hits give low values 0.936 | locus YIL147C, strain SLN1, hits give low values 0.986 | locus YJL095W, strain BCK1, hits give low values 0.905 | locus YJL128C, strain PBS2, hits give low values 0.961 | locus YJL157C, strain FAR1, hits give low values 0.947 | locus YJR016C, strain ILV3, hits give low values 0.97 | locus YJR066W, strain TOR1 (second series), hits give low values 0.9 | locus YJR066W, strain TOR1, hits give low values 1.04 | locus YKL048C, strain ELM1, hits give low values 0.959 | locus YKL067W, strain YNK1, hits give low values 0.973 | locus YKL101W, strain HSL1, hits give low values 0.957 | locus YKL193C, strain SDS22, hits give low values 0.978 | locus YKL203C, strain TOR2, hits give low values 1.02 | locus YLR133W, strain CKI1, hits give low values 0.972 | locus YLR403W, strain SFP1, hits give low values 0.912 | locus YML070W, strain DAK1, hits give low values 0.94 | locus YMR001C, strain CDC5, hits give low values 0.982 | locus YMR205C, strain PFK2 (second series), hits give low values 0.972 | locus YMR277W, strain FCP1, hits give low values 0.973 | locus YNL006W, strain LST8, hits give low values 0.977 | locus YNL020C, strain ARK1, hits give low values 0.965 | locus YNL161W, strain CBK1, hits give low values 0.982 | locus YNL183C, strain NPR1, hits give low values 1.08 | locus YNL207W, strain RIO2, hits give low values 0.979 | locus YNL222W, strain SSU72, hits give low values 0.978 | locus YNL307C, strain MCK1 (second series), hits give low values 0.965 | locus YOL078W, strain AVO1, hits give low values 0.971 | locus YOL136C, strain PFK27, hits give low values 0.967 | locus YOR061W, strain CKA2, hits give low values 0.872 | locus YOR119C, strain RIO1, hits give low values 1.01 | locus YOR231W, strain MKK1, hits give low values 1.01 | locus YOR329C, strain SCD5, hits give low values 0.982 | locus YPL031C, strain PHO85, hits give low values 0.926 | locus YPL153C, strain RAD53, hits give low values 0.945 | locus YPL204W, strain HRR25, hits give low values 0.949 | locus YPL209C, strain IPL1, hits give low values 0.983 | locus YPL256C, strain CLN2, hits give low values 0.967 | locus YPR025C, strain CCL1, hits give low values 0.976 | locus YPR106W, strain ISR1, hits give low values 0.96 | locus YPR111W, strain DBF20, hits give low values 0.963 | strain NNK1, hits give low values 0.981 | strain TSCII, hits give low values 0.99

COc1ccc(S(=O)(=O)Nc2ccccc2Oc2ccc(Cl)cc2Cl)cc1OC
inactive: locus YAL013W, strain DEP1, hits give low values 1.01 | locus YBR229C, strain ROT2, hits give low values 1.01 | locus YCL061C, strain MRC1, hits give low values 1.07 | [1] 1.08 | locus YDL134C, strain PPH21, hits give low values 1.01 | locus YDR150W, strain NUM1, hits give low values 0.933 | locus YEL061C, strain CIN8, hits give low values 0.999 | locus YGR078C, strain PAC10, hits give low values 1.04 | locus YGR229C, strain SMI1, hits give low values 0.995 | [2] 1.06 | locus YHR087W, strain rtc3, hits give low values 0.988 | locus YJL187C, strain SWE1, hits give low values 1 | locus YJR043C, strain POL32, hits give low values 1.05 | locus YJR075W, strain HOC1, hits give low values 1 | locus YKL190W, strain CNB1, hits give low values 1.01 | locus YLR039C, strain RIC1, hits give low values 1.06 | locus YLR058C, strain SHM2 (second series), hits give low values 0.988 | locus YLR085C, strain ARP6, hits give low values 1.08 | locus YLR262C, strain YPT6, hits give low values 0.99 | locus YML094W, strain GIM5, hits give low values 1 | locus YMR219W, strain ESC1, hits give low values 1 | locus YMR263W, strain SAP30, hits give low values 0.967 | locus YMR307W, strain GAS1, hits give low values 0.986 | locus YNL128W, strain TEP1, hits give low values 1 | locus YNL153C, strain GIM3, hits give low values 1.03 | locus YNL298W, strain CLA4 (second series), hits give low values 1.05 | locus YNL322C, strain KRE1, hits give low values 0.988 | locus YNR030W, strain Alg12, hits give low values 1.02 | locus YPL055C, strain LGE1, hits give low values 0.959 | locus YPL241C, strain CIN2, hits give low values 1.03 | locus YPR135W, strain CTF4, hits give low values 1.03
